Reference: PubChem BioAssay (Tox21)
Records with an inconclusive call do not appear. The source made the active and inactive calls. Unless noted, calls come from the whole dose curve.

Key:
[1] = Nuclear factor erythroid 2-related factor 2/antioxidant responsive element (Nrf2/ARE) small molecule agonists: qHTS cell viability counter screen in human keratinocytes (AID 1919968; active = well fitted curve in the direction sought with a large enough effect in the repeat runs; an effect the other way counts as inactive or inconclusive; note: nearly all actives have a fitted effect of over 55% in size)
Summary of the method: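 Fluorescence read-out from CellTiter-Fluor after 1 h at 37 C. Wells held HaCaT-derived ARE-luciferase reporter cells (1,500/well) treated 23 h with DMSO-dissolved compounds. Run in the same wells as the luciferase agonist read.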

[2] = Nuclear factor erythroid 2-related factor 2/antioxidant responsive element (Nrf2/ARE) small molecule agonists: luciferase reporter gene qHTS assay in human keratinocytes (AID 1919969); note: nearly all actives have a fitted effect of over 35% in size; note: potency is the fitted concentration of half-maximal effect
[3] = biological target: Gonadotropin-releasing hormone receptor (Homo sapiens) (UniProt P30968); experiment: Human gonadotropin-releasing hormone receptor (GnRHR) small molecule agonists, calcium flux assay in GnRHR-HEK293 cells (AID 1920063); note: nearly all actives have a fitted effect of over 35% in size
Summary of the method: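 Calcium-dye fluorescence, Ex/Em=480/540, recorded every 1 sec over 3 min after compound addition to GnRHR-HEK293 cells. Cells had been seeded 18 hours earlier and dye-loaded for 1 hour at 37 C. Fifteen concentrations, triplicates.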

[4] = biological target: KiSS-1 receptor (Homo sapiens) (UniProt Q969F8); experiment: Human kisspeptin (KISS1R) small molecule agonists, calcium flux assay in KISS1R-HEK293 cells (AID 1920064; active = well fitted curve in the direction sought with a large enough effect in the repeat runs; an effect the other way counts as inactive or inconclusive)
Summary of the method: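 Calcium flux read-out: kinetic fluorescence at Ex/Em=480/540, 1 s intervals over 3 min, after pin-tool compound addition to dye-loaded KISS1R-HEK293 cells. Fifteen concentrations, triplicates.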

[5] = G protein-coupled receptor (GPCR) small molecule agonists, calcium flux assay: HEK293 wild type cell line counter screen (AID 1920065)
Summary of the method: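 Agonist mode; 18 h seeding at 37 C, 1 h dye load at 37 C; compounds pinned from DMSO, ATP as positive control; kinetic fluorescence 480/540 nm, 3 min, 1 s reads; 15 concentrations, triplicate.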

[6] = p53 small molecule agonists, cell-based qHTS assay with human liver microsomes (AID 1963577);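 note: p53 response element beta-lactamase reporter cells with liver microsomes plus NADPH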
Summary of the method: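 In this qHTS, p53 response-element beta-lactamase cells receive test compound together with a microsome/NADPH activating system (0.5 mg/mL final each) and are incubated 16 h at 37 C before LiveBLAzer fluorescence detection.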

[7] = p53 small molecule agonists, cell-based qHTS assay with rat liver microsomes (AID 1963578)
Summary of the method: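 Agonist mode in p53RE-bla reporter cells, with compounds co-incubated 16 h at 37 C alongside 0.5 mg/mL rat liver microsomes and 0.5 mg/mL NADPH (final), followed by a 2 h LiveBLAzer detection step.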

[8] = p53 small molecule agonists, cell-based qHTS assay with human liver microsomes: qHTS cell viability counter screen (AID 1963579); note: nearly all actives have a fitted effect of over 45% in size
Summary of the method: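 Metabolically activated exposure: compounds, human liver microsomes and NADPH (0.5 mg/mL final apiece) were added to p53RE-bla cells seeded 5 h earlier, left 16 h at 37 C, and then assessed for viability by CellTiter-Glo luminescence.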

[9] = p53 small molecule agonists, cell-based qHTS assay with rat liver microsomes: qHTS cell viability counter screen (AID 1963580); note: nearly all actives have a fitted effect of over 45% in size
Summary of the method: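 Cytotoxicity counter screen: intracellular ATP read by CellTiter-Glo luminescence in the p53 reporter wells. HCT-116 p53RE-bla cells were treated for 16 h at 37 C alongside rat liver microsomes and NADPH, each 0.5 mg/mL final.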

[10] = p53 small molecule agonists, cell-based qHTS assay (AID 1963582; active = well fitted activation curve with a large enough effect in the signal ratio in the repeat runs, not every such curve was filed as active; the % refers to the signal ratio)
Summary of the method: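 Fluorescence intensity read-out of a beta-lactamase reporter under a p53 response element. Cells were exposed to DMSO-dissolved compounds for 16 h at 37 C, then developed with FRET substrate for 2 h at RT.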

[11] = biological target: 5-hydroxytryptamine receptor 2A (Homo sapiens) (UniProt P28223); experiment: 5-hydroxytryptamine receptor 2A (HTR2A) small molecule antagonists, cell-based qHTS assay (AID 1963586); note: nearly all actives have a fitted effect of over 45% in size; note: potency is the fitted concentration of half-maximal effect
Summary of the method: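 CHO cells stably expressing human HTR2A were plated for 18 h at 37 C, then loaded with calcium dye for 1 h. Compounds were preincubated 5 min at room temperature before DOI (4 nM solution) was added. Kinetic fluorescence was read for 3 min.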

[12] = biological target: 5-hydroxytryptamine receptor 2A (Homo sapiens) (UniProt P28223); experiment: 5-hydroxytryptamine receptor 2A (HTR2A) small molecule agonists, cell-based qHTS assay (AID 1963587); note: nearly all actives have a fitted effect of over 30% in size; note: potency is the fitted concentration of half-maximal effect
Summary of the method: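 Kinetic calcium-flux fluorescence (2 min, 1 sec intervals) after compound addition in agonist mode. HTR2A-CHO cells were cultured 18 h, then dye-loaded 1 h at 37 C.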

[13] = biological target: Muscarinic acetylcholine receptor M1 (Homo sapiens) (UniProt P11229); experiment: Cholinergic receptor muscarinic 1 (CHRM1) small molecule agonists, cell-based qHTS assay (AID 1963589); note: nearly all actives have a fitted effect of over 35% in size
Summary of the method: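 Calcium flux read-out: kinetic fluorescence at 1 sec intervals after pin-tool compound addition to dye-loaded CHRM1-CHO cells (human M1). Agonist mode; 15 concentrations tested in triplicate independent runs.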

[14] = cAMP Responsive Elements (CRE) small molecule agonists, cell-based qHTS assay (AID 1963590)
Summary of the method: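 Beta-lactamase reporter readout: LiveBLAzer B/G FRET substrate, 2 h at room temperature, added after 3 h compound treatment of CRE-bla HEK 293T cells at 37 C/5% CO2.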

[15] = biological target: Beta-2 adrenergic receptor (Homo sapiens) (UniProt P07550); experiment: Adrenergic beta2 receptor (ADRB2) small molecule antagonists, cell-based qHTS assay (AID 1963592); note: nearly all actives have a fitted effect of over 50% in size; note: potency is the fitted concentration of half-maximal effect
Summary of the method: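 Assay format: CHO-ADRB2 cells, 18-20hr seeding at 37C/5% CO2, then compound plus 1nM isoproterenol agonist mix for 0.5hr RT. Homogeneous time-resolved fluorescence cAMP detection after 1hr, expressed as 665/615 nm ratio.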

[16] = biological target: D(2) dopamine receptor (Homo sapiens) (UniProt P14416); experiment: Dopamine D2 receptor (DRD2) small molecule agonists, cell-based qHTS assay (AID 1963594); note: nearly all actives have a fitted effect of over 35% in size
Summary of the method: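 cAMP accumulation in DRD2-HEK293 cells measured by HTRF after 1 h detection; compounds added 10 min before NKH477 (200nM […]) forskolin-analogue stimulation, 30 min at room temperature, with Ro20-1724 present at 0.1 mM final.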

[17] = biological target: D(2) dopamine receptor (Homo sapiens) (UniProt P14416); experiment: Dopamine D2 receptor (DRD2) small molecule antagonists, cell-based qHTS assay (AID 1963595; active = well fitted inhibition curve with a large enough effect in the signal ratio in the repeat runs, with a control signal flat; the % refers to the signal ratio; note: potency is the fitted concentration of half-maximal effect)
Summary of the method: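 Cells were plated and grown for 24 h at 37 °C. Ro20-1724 (0.1 mM final) went in first, then compound for 10 min. NKH477 (200 nM) with quinpirole (12 nM) followed for 30 min at RT, then HTRF detection reagents for 1 h.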

[18] = cAMP Responsive Elements (CRE) small molecule antagonists, cell-based qHTS assay (AID 1963591; active = well fitted inhibition curve with a large enough effect in the signal ratio in the repeat runs, not every such curve was filed as active; the % refers to the signal ratio)
Summary of the method: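 HEK293T CRE-bla; 18 h preincubation; compound pin-transfer; NKH477 0.25 uM final, 3 h, 37 C; LiveBLAzer FRET substrate 2 h RT.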

[19] = biological target: Muscarinic acetylcholine receptor M1 (Homo sapiens) (UniProt P11229); experiment: Cholinergic receptor muscarinic 1 (CHRM1) small molecule antagonists, cell-based qHTS assay (AID 1963588); note: nearly all actives have a fitted effect of over 40% in size; note: potency is the fitted concentration of half-maximal effect
Summary of the method: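 Compounds were tested at 15 concentrations in three independent runs. Dye-loaded CHRM1-CHO cells were exposed 5 min at room temperature before stimulation by acetylcholine added at 50nM. Intracellular calcium was read kinetically on FDSS for 3 min.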

[20] = biological target: Beta-2 adrenergic receptor (Homo sapiens) (UniProt P07550); experiment: Adrenergic beta2 receptor (ADRB2) small molecule agonists, cell-based qHTS assay (AID 1963593);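 note: CHO cells stably overexpressing human ADRB2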
Summary of the method: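 CHO cells stably over-expressing ADRB2 were plated overnight at 37C, then dosed with compounds plus a stimulation mix containing 100uM IBMX and 25uM Ro-20-1724 for 0.5hr at room temperature. cAMP was measured by HTRF competition, 1hr.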

Measured: Potency

KiSS-1 receptor (Homo sapiens), sequence (Q969F8 whole entry, looked up): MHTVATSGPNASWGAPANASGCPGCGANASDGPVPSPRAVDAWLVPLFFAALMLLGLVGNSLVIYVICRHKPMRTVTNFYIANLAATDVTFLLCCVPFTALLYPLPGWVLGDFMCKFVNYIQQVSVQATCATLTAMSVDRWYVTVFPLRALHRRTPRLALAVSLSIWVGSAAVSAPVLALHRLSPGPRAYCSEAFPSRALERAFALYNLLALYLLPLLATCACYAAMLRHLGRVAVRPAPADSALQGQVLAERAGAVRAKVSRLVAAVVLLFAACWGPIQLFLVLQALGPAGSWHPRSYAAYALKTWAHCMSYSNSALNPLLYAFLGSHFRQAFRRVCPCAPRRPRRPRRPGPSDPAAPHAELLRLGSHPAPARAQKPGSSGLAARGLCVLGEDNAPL
Beta-2 adrenergic receptor (Homo sapiens), sequence (P07550 whole entry, looked up): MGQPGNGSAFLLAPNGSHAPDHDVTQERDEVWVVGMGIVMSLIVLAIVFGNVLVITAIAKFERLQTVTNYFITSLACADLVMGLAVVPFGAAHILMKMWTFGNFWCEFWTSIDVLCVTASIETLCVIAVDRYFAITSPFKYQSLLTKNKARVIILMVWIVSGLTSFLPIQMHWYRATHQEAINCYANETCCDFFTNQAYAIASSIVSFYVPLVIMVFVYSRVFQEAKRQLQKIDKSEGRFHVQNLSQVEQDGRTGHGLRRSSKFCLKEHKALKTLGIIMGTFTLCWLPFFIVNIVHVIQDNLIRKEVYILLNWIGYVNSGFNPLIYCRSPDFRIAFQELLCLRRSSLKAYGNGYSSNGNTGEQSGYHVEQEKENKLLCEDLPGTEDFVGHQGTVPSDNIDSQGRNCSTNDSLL
Muscarinic acetylcholine receptor M1 (Homo sapiens), sequence (P11229 whole entry, looked up): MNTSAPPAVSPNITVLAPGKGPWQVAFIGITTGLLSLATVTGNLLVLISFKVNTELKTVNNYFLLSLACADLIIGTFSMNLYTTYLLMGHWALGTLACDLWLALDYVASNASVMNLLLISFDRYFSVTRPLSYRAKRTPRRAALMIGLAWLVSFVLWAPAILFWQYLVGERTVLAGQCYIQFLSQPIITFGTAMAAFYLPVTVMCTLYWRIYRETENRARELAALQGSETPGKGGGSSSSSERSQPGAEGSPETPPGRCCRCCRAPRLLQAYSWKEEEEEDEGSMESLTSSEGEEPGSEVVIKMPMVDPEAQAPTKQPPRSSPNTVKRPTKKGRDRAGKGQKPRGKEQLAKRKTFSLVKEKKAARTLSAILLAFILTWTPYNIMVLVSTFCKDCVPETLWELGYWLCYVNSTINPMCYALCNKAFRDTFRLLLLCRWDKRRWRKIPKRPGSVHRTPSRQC
5-hydroxytryptamine receptor 2A (Homo sapiens), sequence (P28223 whole entry, looked up): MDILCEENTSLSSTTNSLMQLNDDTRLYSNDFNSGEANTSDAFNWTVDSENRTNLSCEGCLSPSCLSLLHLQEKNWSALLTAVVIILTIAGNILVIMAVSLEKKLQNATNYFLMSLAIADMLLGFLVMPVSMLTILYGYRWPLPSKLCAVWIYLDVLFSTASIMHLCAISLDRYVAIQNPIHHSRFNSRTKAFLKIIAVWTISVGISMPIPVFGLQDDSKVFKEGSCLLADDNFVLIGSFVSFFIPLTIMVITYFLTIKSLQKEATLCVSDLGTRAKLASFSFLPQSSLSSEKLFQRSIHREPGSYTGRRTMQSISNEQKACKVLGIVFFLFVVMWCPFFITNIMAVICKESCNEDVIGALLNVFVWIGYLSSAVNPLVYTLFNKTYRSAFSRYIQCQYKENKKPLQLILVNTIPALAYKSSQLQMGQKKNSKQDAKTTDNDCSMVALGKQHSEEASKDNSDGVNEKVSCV
D(2) dopamine receptor (Homo sapiens), sequence (P14416 whole entry, looked up): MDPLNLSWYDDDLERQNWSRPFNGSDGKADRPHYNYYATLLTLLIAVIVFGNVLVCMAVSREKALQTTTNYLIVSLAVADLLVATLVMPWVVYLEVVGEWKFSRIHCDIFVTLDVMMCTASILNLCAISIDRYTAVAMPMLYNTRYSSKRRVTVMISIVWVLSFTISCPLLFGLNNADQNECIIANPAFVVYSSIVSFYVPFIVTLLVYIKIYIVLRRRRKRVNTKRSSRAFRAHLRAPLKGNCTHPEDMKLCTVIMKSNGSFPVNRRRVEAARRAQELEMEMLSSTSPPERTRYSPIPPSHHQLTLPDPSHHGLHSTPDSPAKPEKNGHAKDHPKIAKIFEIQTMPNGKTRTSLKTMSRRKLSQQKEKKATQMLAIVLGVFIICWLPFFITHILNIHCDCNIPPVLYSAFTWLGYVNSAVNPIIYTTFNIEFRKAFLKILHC
Gonadotropin-releasing hormone receptor (Homo sapiens), sequence (P30968 whole entry, looked up): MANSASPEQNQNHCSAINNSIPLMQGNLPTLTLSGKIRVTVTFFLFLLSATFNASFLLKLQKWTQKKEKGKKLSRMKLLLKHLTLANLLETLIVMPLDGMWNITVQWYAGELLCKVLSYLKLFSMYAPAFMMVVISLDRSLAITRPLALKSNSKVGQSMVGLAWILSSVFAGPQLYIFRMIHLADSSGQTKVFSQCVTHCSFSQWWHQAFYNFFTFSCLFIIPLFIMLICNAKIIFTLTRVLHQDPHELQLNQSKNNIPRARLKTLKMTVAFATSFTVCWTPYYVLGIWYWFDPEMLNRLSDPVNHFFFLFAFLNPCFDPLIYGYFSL

CCCCC(CC)COC(=O)c1ccccc1O (centres undefined)
not listed: [18] | [19] | [20]
inactive: all other assays above

CN1CCN(C2=Nc3cc(F)ccc3Cc3ccccc32)CC1
active: [11] 23.1 nM | [15] 29800 nM
not listed: [16] | [19] | [20]
inactive: all other assays above

CCOC(=O)COC(=O)c1ccccc1C(=O)OCC
not listed: [13] | [14] | [18] | [19] | [20]
inactive: all other assays above

CCC1NC(=O)c2cc(S(N)(=O)=O)c(Cl)cc2N1 (centres undefined)
not listed: [12] | [14] | [17]
inactive: all other assays above

OCCCc1cccnc1
not listed: [14] | [20]
inactive: all other assays above

O=C(O)c1ccncc1
not listed: [19] | [20]
inactive: all other assays above

Oc1ccccc1C=NCc1ccccc1
not listed: [11]
inactive: all other assays above

N[C@@H](Cc1cc(I)c(O)c(I)c1)C(=O)O
not listed: [12] | [16] | [20]
inactive: all other assays above

CCN(CC)CCSC(=O)C(c1ccccc1)c1ccccc1
active: [2] 33500 nM | [11] 1450 nM | [12] 3380 nM | [19] 10.3 nM
not listed: [17] | [18] | [20]
inactive: all other assays above

NC(=O)CC[C@@H]1NC(=O)[C@H](Cc2ccccc2)NC(=O)[C@H](Cc2ccc(O)cc2)NC(=O)CCSSC[C@@H](C(=O)N2CCC[C@H]2C(=O)N[C@@H](CCCN=C(N)N)C(=O)NCC(N)=O)NC(=O)[C@H](CC(N)=O)NC1=O
not listed: [11] | [12] | [13] | [18] | [19]
inactive: all other assays above

Cc1nc2n(c(=O)c1CCN1CCC(c3noc4cc(F)ccc34)CC1)CCCC2
not listed: [11] | [12] | [13] | [15] | [17] | [19] | [20]
inactive: all other assays above

CN1CCCCC1CCN1c2ccccc2Sc2ccc(S(C)=O)cc21 (centres undefined)
active: [19] 10.3 nM | [17] 1880 nM
not listed: [11] | [13] | [14]
inactive: all other assays above

COc1ccc2nc(NC(=O)Nc3ccccc3)sc2c1
active: [2] 596 nM | [15] 11900 nM
not listed: [10] | [20]
inactive: all other assays above

Cc1ccccc1C(=O)Nc1ccc(C(=O)N2CCCC(N(C)C)c3ccccc32)cc1 (centres undefined)
not listed: [10] | [14] | [17] | [18]
inactive: all other assays above
